From PMC7862700, “An all-to-all approach to the identification of sequence-specific readers for epigenetic DNA modifications on cytosine” come the findings set out here.

Common to all, as to assay: DAPPL (digital affinity profiling via proximity ligation, sequencing); 10 mM Tris-HCl pH 7.5, 50 mM NaCl, 1 mM DTT, 4% glycerol, room temperature, 30 min; GST-TFs on glutathione beads, 16-mer random dsDNA library, 0.1% formaldehyde crosslink after washing; high values mean tight binding
In one experiment the target is T1, FEV (Homo sapiens, UniProt Q99581 1-238).
T1 sequence: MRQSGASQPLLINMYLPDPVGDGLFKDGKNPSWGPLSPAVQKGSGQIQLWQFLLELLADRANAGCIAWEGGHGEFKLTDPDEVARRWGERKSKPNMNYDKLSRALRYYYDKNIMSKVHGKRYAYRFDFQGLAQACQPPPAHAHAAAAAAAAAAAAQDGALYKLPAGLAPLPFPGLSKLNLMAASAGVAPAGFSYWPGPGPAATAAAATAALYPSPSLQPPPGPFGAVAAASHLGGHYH
The following applies: protein: recombinant; tags: N-terminal GST; dsDNA, one strand shown. The method in brief:
(§1)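 Each value of binding signal is a hexamer's read frequency for a factor divided by the same hexamer's frequency in the tag-only sample. Barcoded, bead-captured GST fusions of human transcription factors made in yeast were pooled with that sample and incubated with 200 nmole of a random double-stranded 16-mer DNA library in Tris/NaCl/DTT/glycerol buffer at room temperature for 30 min. Washing, 0.1% formaldehyde crosslinking, proximity ligation, PCR and Illumina NextSeq500 sequencing followed.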

The target in a further experiment is ETV5 (Homo sapiens, UniProt P41161 1-510). The following applies: protein: recombinant; tags: N-terminal GST; dsDNA, one strand shown. The procedure, abridged: as §1
The next experiment concerns the target HSF1 (Homo sapiens, UniProt Q00613 1-529). Conditions: protein: recombinant; tags: N-terminal GST; chain copies: 3; dsDNA, one strand shown. The method in brief: as §1
In the next experiment the target is T2, SPIC (Homo sapiens, UniProt Q8N5J4 1-248).
T2 sequence: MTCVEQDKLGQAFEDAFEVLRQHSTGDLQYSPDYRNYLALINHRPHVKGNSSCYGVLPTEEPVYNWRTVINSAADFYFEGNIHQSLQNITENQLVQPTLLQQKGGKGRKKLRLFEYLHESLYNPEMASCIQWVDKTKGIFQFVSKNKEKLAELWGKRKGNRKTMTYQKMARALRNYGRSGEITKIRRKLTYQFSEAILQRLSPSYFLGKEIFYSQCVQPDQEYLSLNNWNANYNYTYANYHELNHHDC
Conditions: protein: recombinant; tags: N-terminal GST; dsDNA, one strand shown. The method in brief: as §1

For the next experiment, the target named is ELF4 (Homo sapiens, UniProt Q99607 1-663). The following applies: protein: recombinant; tags: N-terminal GST; dsDNA, one strand shown. The method in brief: as §1
The target in the next experiment is T3, ELK4 (Homo sapiens, UniProt P28324-2 1-405).
T3 sequence: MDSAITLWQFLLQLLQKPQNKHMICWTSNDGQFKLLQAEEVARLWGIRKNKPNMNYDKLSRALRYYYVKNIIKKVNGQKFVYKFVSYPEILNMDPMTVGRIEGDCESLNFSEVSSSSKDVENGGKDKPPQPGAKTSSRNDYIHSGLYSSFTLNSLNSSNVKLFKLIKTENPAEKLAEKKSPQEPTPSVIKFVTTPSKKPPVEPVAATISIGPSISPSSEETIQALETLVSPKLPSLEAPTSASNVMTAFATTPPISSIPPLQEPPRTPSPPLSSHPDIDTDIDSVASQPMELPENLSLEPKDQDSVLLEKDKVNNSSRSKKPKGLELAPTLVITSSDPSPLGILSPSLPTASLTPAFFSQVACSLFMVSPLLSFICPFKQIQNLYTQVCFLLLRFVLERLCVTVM
Conditions: protein: recombinant; tags: N-terminal GST; dsDNA, one strand shown. The method in brief: as §1

The next experiment concerns the target T4, ETV2 (Homo sapiens, UniProt O00321 1-342).
T4 sequence: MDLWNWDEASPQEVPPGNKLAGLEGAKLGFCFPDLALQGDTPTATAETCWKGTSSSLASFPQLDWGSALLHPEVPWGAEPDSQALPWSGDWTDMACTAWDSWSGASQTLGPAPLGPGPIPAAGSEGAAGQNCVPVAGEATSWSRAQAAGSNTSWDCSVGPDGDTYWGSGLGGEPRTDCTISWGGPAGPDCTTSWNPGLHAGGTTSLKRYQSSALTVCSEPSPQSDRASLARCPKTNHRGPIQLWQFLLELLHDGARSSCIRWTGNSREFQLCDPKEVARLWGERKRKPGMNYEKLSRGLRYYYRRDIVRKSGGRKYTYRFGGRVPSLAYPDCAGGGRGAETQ
The following applies: protein: recombinant; tags: N-terminal GST; dsDNA, one strand shown. The method in brief:
as §1

The target of another experiment is T5, ELF3 (Homo sapiens, UniProt P78545 1-371).
T5 sequence: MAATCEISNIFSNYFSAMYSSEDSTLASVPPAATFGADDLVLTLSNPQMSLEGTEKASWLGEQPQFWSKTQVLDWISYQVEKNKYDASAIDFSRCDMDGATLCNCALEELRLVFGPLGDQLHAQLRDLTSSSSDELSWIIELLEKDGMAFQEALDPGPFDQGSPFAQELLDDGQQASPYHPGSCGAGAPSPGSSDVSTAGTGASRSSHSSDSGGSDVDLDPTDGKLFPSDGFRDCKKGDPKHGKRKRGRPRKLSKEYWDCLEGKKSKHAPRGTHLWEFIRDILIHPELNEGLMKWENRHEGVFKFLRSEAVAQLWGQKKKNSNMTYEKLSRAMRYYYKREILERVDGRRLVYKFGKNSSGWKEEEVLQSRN
The following applies: protein: recombinant; tags: N-terminal GST; dsDNA, one strand shown. The procedure, abridged:
as §1

Another experiment has as its target CRX (Homo sapiens, UniProt O43186 1-299). Conditions: protein: recombinant; tags: N-terminal GST; dsDNA, one strand shown. The method in brief: as §1
The next experiment concerns the target ETV1 (Homo sapiens, UniProt P50549 1-477). Conditions: protein: recombinant; tags: N-terminal GST; dsDNA, one strand shown. The method in brief: as §1
The target of another experiment is T6, ERF (Homo sapiens, UniProt P50548 1-548).
T6 sequence: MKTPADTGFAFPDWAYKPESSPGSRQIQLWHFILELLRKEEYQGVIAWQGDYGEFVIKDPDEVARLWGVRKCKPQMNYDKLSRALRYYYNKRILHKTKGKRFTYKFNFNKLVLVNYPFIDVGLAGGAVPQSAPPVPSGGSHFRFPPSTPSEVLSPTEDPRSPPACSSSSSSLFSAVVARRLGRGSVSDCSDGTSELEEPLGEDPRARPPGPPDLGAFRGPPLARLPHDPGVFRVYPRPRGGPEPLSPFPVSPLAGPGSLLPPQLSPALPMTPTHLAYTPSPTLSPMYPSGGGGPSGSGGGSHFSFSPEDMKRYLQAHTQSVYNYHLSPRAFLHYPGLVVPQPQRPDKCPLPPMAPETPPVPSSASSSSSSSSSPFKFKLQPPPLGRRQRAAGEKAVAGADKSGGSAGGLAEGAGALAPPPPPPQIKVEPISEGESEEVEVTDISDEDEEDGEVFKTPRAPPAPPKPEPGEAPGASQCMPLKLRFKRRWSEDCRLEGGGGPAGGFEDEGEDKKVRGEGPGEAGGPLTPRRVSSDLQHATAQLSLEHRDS
The following applies: protein: recombinant; tags: N-terminal GST; dsDNA, one strand shown. The method in brief:
as §1

For another experiment, the target named is T7, ETV3L (Homo sapiens, UniProt Q6ZN32 1-361).
T7 sequence: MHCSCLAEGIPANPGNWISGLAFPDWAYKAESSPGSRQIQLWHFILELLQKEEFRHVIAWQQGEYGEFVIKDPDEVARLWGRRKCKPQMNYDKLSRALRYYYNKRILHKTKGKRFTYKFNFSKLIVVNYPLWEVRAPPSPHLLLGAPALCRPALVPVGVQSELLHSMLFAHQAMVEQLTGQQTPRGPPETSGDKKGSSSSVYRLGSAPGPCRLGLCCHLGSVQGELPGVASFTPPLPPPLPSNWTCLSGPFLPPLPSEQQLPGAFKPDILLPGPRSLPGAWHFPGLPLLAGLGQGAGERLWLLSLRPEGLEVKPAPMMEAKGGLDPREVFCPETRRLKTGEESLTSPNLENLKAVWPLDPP
Conditions: protein: recombinant; tags: N-terminal GST; dsDNA, one strand shown. The method in brief: as §1

A further experiment addresses T8, ETS2 (Homo sapiens, UniProt P15036 1-469).
T8 sequence: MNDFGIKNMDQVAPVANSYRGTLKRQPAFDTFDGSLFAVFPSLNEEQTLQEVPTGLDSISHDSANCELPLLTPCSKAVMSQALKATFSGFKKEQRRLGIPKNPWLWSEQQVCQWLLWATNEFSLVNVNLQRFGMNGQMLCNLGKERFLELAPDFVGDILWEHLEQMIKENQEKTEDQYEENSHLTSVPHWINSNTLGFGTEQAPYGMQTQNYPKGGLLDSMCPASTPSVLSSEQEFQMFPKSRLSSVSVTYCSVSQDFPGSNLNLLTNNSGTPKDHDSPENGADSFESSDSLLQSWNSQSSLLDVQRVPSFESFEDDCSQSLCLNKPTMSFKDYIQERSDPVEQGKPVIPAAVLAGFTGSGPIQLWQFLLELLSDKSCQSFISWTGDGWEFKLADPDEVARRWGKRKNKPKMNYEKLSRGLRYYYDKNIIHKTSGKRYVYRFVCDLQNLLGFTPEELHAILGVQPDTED
Conditions: protein: recombinant; tags: N-terminal GST; dsDNA, one strand shown. The procedure, abridged: as §1

A further experiment has as its target T9, SPDEF (Homo sapiens, UniProt O95238 1-335).
T9 sequence: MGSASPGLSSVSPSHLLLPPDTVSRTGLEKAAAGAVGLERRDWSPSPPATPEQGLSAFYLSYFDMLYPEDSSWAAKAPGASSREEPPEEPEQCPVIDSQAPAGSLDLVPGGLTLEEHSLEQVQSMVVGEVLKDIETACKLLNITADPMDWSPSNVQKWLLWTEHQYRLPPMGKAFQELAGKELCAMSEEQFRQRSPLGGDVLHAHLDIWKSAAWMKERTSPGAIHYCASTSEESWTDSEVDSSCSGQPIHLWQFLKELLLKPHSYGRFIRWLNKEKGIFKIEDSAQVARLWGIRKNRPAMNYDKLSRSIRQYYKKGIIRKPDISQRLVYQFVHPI
Conditions: protein: recombinant; tags: N-terminal GST; dsDNA, one strand shown. The procedure, abridged: as §1

Another experiment addresses T10, ETV7 (Homo sapiens, UniProt Q9Y603 1-341).
T10 sequence: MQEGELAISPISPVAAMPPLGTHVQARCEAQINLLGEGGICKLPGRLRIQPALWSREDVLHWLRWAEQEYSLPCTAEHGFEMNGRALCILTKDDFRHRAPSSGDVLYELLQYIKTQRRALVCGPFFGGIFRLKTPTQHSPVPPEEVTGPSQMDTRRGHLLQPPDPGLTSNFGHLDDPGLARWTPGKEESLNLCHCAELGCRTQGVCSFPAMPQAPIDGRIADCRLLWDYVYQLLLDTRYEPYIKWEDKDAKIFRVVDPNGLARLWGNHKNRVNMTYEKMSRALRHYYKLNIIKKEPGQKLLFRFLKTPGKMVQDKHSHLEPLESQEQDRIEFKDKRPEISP
Conditions: protein: recombinant; tags: N-terminal GST; dsDNA, one strand shown. The procedure, abridged:
as §1

The target of another experiment is T11, ELF5 (Homo sapiens, UniProt Q9UKW6-2 1-255).
T11 sequence: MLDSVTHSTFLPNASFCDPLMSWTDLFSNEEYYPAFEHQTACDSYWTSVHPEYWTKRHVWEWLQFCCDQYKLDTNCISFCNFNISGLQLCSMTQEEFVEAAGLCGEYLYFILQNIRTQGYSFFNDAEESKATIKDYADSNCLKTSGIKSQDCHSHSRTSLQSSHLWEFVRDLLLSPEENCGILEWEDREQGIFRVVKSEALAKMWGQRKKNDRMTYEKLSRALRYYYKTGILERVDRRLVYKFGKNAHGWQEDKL
Conditions: protein: recombinant; tags: N-terminal GST; dsDNA, one strand shown. The procedure, abridged: as §1

For another experiment, the target named is T12, ETV3 (Homo sapiens, UniProt P41162-2 1-143).
T12 sequence: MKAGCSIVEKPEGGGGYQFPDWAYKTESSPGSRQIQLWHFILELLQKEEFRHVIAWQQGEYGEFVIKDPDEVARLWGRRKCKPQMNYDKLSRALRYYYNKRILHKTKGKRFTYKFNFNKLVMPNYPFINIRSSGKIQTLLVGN
The following applies: protein: recombinant; tags: N-terminal GST; dsDNA, one strand shown. The procedure, abridged:
as §1

Another experiment addresses ETV6 (Homo sapiens, UniProt P41212 1-452). The following applies: protein: recombinant; tags: N-terminal GST; dsDNA, one strand shown. The procedure, abridged: as §1

Sequence of ETV5 (P41161 whole entry): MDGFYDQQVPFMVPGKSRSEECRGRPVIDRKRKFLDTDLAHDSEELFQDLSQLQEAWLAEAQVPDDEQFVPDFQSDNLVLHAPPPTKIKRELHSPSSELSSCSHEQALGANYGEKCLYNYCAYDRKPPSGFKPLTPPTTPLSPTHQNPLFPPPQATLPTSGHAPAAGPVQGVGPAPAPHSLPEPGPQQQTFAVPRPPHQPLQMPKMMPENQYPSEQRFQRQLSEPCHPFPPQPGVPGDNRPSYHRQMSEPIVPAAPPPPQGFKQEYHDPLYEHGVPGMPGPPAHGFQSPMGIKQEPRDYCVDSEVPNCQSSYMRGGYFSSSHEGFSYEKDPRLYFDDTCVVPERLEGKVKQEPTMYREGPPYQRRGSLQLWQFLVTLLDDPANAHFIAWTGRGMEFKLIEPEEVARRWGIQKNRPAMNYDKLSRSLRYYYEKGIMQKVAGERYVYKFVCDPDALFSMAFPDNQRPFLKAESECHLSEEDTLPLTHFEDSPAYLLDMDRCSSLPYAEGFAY
Sequence of ETV6 (P41212 whole entry): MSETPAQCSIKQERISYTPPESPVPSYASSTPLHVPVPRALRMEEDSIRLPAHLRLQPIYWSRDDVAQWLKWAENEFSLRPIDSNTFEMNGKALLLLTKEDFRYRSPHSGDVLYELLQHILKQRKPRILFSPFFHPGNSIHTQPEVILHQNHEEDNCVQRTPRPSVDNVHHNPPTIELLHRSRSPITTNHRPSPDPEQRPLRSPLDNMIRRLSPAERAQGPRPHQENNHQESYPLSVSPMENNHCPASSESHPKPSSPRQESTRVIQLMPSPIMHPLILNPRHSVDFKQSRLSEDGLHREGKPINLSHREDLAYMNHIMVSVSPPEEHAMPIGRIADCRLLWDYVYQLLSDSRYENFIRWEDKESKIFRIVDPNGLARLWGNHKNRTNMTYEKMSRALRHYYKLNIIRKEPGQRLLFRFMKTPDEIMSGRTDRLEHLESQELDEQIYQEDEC
Sequence of HSF1 (Q00613 whole entry): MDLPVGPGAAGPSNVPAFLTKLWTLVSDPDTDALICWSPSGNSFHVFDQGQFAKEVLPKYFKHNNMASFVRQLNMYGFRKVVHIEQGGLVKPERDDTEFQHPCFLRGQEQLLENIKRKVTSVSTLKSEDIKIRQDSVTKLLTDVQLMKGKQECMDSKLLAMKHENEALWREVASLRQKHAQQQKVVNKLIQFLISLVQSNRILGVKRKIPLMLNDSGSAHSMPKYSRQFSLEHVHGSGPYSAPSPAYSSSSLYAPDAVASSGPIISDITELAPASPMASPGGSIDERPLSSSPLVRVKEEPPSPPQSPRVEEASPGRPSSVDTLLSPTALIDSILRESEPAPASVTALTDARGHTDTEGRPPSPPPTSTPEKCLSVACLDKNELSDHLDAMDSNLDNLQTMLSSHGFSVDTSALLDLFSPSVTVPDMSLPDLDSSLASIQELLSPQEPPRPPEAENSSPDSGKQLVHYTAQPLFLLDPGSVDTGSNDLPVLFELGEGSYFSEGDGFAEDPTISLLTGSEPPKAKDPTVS
Sequence of ELF4 (Q99607 whole entry): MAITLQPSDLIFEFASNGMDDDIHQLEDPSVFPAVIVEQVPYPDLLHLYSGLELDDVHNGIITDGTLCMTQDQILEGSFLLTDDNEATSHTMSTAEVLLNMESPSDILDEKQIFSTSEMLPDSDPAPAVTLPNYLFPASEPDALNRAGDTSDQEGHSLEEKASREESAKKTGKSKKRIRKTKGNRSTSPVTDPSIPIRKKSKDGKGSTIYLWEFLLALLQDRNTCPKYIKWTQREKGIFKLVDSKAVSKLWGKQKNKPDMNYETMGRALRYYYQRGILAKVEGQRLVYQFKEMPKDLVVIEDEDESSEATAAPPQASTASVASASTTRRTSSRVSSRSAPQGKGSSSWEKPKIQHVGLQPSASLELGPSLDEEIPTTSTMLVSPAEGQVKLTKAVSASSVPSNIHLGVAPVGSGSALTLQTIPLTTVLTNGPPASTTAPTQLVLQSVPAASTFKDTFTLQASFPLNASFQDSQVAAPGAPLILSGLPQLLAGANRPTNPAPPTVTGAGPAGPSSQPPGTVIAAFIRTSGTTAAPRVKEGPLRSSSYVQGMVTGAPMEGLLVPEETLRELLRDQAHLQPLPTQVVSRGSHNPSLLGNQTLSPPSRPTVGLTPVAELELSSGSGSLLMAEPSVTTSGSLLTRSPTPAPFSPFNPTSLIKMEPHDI
Sequence of CRX (O43186 whole entry): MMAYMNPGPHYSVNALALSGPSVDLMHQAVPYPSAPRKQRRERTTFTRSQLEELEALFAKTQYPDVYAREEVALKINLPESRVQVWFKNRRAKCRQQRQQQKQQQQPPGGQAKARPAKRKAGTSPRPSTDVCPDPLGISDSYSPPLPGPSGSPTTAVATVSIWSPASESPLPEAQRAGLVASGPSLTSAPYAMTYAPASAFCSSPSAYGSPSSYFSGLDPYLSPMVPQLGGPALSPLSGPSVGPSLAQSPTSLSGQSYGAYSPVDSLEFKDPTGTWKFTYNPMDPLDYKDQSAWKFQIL
Sequence of ETV1 (P50549 whole entry): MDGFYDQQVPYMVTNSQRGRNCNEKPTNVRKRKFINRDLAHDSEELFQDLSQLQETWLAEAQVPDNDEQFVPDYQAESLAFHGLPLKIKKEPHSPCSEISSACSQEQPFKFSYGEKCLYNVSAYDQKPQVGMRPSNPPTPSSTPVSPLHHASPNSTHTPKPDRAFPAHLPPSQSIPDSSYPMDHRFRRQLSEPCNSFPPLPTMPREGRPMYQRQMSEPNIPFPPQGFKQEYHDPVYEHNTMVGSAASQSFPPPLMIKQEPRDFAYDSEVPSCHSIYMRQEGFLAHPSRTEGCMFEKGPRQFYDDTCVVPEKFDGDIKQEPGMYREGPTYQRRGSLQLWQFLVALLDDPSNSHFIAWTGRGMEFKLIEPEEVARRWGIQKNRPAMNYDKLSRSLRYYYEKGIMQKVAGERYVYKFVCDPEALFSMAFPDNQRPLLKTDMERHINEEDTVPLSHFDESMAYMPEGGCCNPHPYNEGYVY

With TCGTCT, the binding signal in the experiment with FEV was 1.3 fold enrichment (6-mer frequency, TF over GST control); with ETV5, 1.33 fold enrichment (6-mer frequency, TF over GST control); with HSF1, 1.46 fold enrichment (6-mer frequency, TF over GST control); with SPIC, 1.27 fold enrichment (6-mer frequency, TF over GST control); with ELF4, 1.35 fold enrichment (6-mer frequency, TF over GST control); with ELK4, 1.32 fold enrichment (6-mer frequency, TF over GST control). In addition, the binding signal in the experiment with ETV2 is 1.36 fold enrichment (6-mer frequency, TF over GST control); with ELF3 it was 1.52 fold enrichment (6-mer frequency, TF over GST control); with CRX, 1.37 fold enrichment (6-mer frequency, TF over GST control); in the experiment with ETV1 it was 1.41 fold enrichment (6-mer frequency, TF over GST control); with ERF it was 1.4 fold enrichment (6-mer frequency, TF over GST control); in the experiment with ETV3L, 1.43 fold enrichment (6-mer frequency, TF over GST control). The binding signal with ETS2 was 1.46 fold enrichment (6-mer frequency, TF over GST control); with SPDEF, 1.37 fold enrichment (6-mer frequency, TF over GST control); with ETV7 it was 1.21 fold enrichment (6-mer frequency, TF over GST control); with ELF5, 1.32 fold enrichment (6-mer frequency, TF over GST control); in the experiment with ETV3 it was 1.23 fold enrichment (6-mer frequency, TF over GST control); with ETV6, 1.34 fold enrichment (6-mer frequency, TF over GST control).
